Bioassay records from PubChem.
The entries come from a sample that favours hits as a whole.
LmPK inhibitor: qHTS Assay for Inhibitors of Leishmania Mexicana Pyruvate Kinase (LmPK); purified LmPK, Kinase-Glo ATP luminescence, 1 h; Potency, µM (highest dose often 57.5 µM), for the others: at the top dose activity change, negative = inhibition, most hits filed as inhibitors; hit rate 0.37% among 290,000; also: potency is read from the fitted curve at half-maximal effect; % is scaled to controls: 0 for no effect and ±100 for the full control effect
Target sequence (Q27686 whole entry, looked up): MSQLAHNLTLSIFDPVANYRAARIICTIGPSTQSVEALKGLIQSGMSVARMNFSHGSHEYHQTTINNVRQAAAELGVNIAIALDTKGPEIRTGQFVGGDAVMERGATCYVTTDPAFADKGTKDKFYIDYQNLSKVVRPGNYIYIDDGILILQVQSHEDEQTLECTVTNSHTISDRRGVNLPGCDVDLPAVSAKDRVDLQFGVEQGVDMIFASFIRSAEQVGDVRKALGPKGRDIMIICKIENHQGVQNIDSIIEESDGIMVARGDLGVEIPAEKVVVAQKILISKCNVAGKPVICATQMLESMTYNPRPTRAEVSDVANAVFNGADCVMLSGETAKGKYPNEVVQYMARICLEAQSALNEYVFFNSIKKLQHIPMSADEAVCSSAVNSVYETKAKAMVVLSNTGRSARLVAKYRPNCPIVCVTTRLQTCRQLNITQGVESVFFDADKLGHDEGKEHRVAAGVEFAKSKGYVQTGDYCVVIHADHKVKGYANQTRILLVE
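0.1 nM LmPK, 0.5 mM PEP, 0.1 mM ADP; 50 mM imidazole pH 7.2, 7 mM MgCl2, 50 mM KCl; 1 h RT. Kinase-Glo luminescence readout, normalized to no-enzyme (full inhibition) and uninhibited wells.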
Cycloheximide cs: Cycloheximide Counterscreen for Small Molecule Inhibitors of Shiga Toxin; cell reporter, cycloheximide protein synthesis inhibition counterscreen; max response, %; hit rate 12% among 300,000; AID 2314, 2010; in the data active = max response mostly above about 13%, no sharp cut-off; inactive = mostly below about 14%; also: read at 38.3 µM for the half of the compounds with a filed dose; 0% is about no effect
FBPA Giardia inh: qHTS Assay for Inhibitors of Fructose-1,6-bisphosphate Aldolase from Giardia Lamblia; A8B2U2; purified Giardia FBPA; Potency, µM (series often up to 59.6 µM), without a hit: at the top dose activity, negative = inhibition, most hits filed as inhibitors; hit rate 0.71% among 290,000; also: potency is read from the fitted curve at half-maximal effect; % is scaled to controls: 0 for no effect and ±100 for the full control effect; nearly all actives have a fitted effect of over 55% in size
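Giardia FBPA (40 nM reagent) was preincubated 10 min at RT with compound (up to 57.5 uM final), then substrate plus GAPDH/TPI/NAD/arsenate coupling system with diaphorase/resazurin was added; resorufin fluorescence (525/598 nm) was read after 20 min.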
Shiga toxin inh: A qHTS for Small Molecule Inhibitors of Shiga Toxin; Vero cells, Shiga toxin protein synthesis inhibition reporter; inhibition, % at 38.7 µM; hit rate 9.2% among 290,000; in the data active = inhibition mostly above about 28%, no sharp cut-off; inactive = mostly below about 43%; also: 0% is about no effect
Sm TGR block: qHTS Assay for the Inhibitors of Schistosoma Mansoni Peroxiredoxins | AID 485364, 2010 | purified TGR, DTNB reduction, TNB absorbance 405 nm | Potency, µM (highest dose often 114 µM), inactives show top-dose activity change, negative = inhibition, actives largely listed as inhibitors | Schistosoma mansoni thioredoxin glutathione reductase (TGR), Q962Y6 | hit rate 3% among 360,000; also: potency is read from the fitted curve at half-maximal effect; % is scaled to controls: 0 for no effect and ±100 for the full control effect; nearly all actives have a fitted effect of over 60% in size
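First, TGR (20 nM dispensed) and NADPH were mixed with compound. Second, a 15 min room-temperature incubation followed. Third, further NADPH and then DTNB were added to start the reaction. Finally, TNB absorbance was monitored kinetically.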
TbPYK inhibitor: qHTS of Trypanosoma Brucei Inhibitors | TbPYK enzyme, Kinase-Glo Plus ATP luminescence, 45 min | Potency, µM (top dose mostly 76.8 µM), for inactives: at the highest dose activity, negative = inhibition, most hits filed as inhibitors | AID 624173, 2012 | hit rate 0.12% among 410,000; also: potency is read from the fitted curve at half-maximal effect; % is scaled to controls: 0 for no effect and ±100 for the full control effect; nearly all actives have a fitted effect of over 50% in size
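Luminescent Kinase-Glo Plus end-point after 45 min room-temperature reaction of T. brucei pyruvate kinase started with 130 uM ADP (final). Buffer TEA 50 mM pH 7.2 with KCl, MgCl2, BSA, Tween-20; titration-based qHTS with fitted concentration-effect curves.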
An asterisk follows results filed as active; u = inconclusive; x = no result shown; + = active, no number; [ ] = dose if it differs, or a comment. Unless noted, calls follow the shape of the dose curve; as a rule, active = well fitted curve in the direction sought with a large enough effect; inconclusive = small, poorly fitted or top-dose-only effect, or another doubt; inactive = no such curve, though single readings can be large; an effect the other way counts as inactive or inconclusive.

SMILES	LmPK inhibitor	Cycloheximide cs	FBPA Giardia inh	Shiga toxin inh	Sm TGR block	TbPYK inhibitor
CCOc1ccc(N/C=C/C(=O)c2ccc(OC)c(OC)c2)cc1	0.8%	40.6*	-8.1%	82.5*	-17.5%	-1.2%
O=C(Nc1ccnn1C1CCN(C2CCCCC2)CC1)c1cccc(F)c1	-6.7%	-3.6	11.2%	7.7	-6.0%	4.7%
CCOC(=O)c1c(C)[nH]c(C(=O)Nc2cc(OCC)c(N3CCOCC3)cc2OCC)c1C	x	x	x	x	2.7%	-1.9%
NC(=O)Nc1ccc(C(=O)OCC(=O)N2CCc3ccccc3C2)cc1	x	x	x	x	-15.4%	-1.6%
Cc1cc(C)c2ccc(/C=N/O)nc2c1O	0.8%	-2.7	u	28.2	-8.6%	-4.3%
COCCNc1ncnc2c1ncn2[C@H]1CN(Cc2ccc(-c3ccccc3)cc2)C[C@@H](CO)O1	x	x	x	x	x	5.3%
COc1cc(C)ccc1OCc1cc(C(=O)N(Cc2c(C)nn(C)c2C)C2CC2)no1	2.6%	51.7*	1.3%	75.9*	-6.6%	-0.4%
CCOc1ccc(S(=O)(=O)Oc2ccc3ccccc3c2)cc1	-1.7%	29.0*	-1.5%	43.4*	0.6%	1.0%
COc1cccc(-c2nc(-c3cccs3)no2)c1	-17.7%	43.1*	1.3%	57.0*	0.3%	0.7%
C=CCn1c(C)cc(C(=O)COC(=O)C2CC(=O)N(Cc3ccccc3)C2)c1C (stereo unspecified)	5.7%	12.1*	-3.0%	36.1	-6.8%	0.9%
COc1ccc(S(=O)(=O)n2ccc(-c3cnc(-c4ccccc4)s3)n2)cc1	1.7%	16.6*	-11.3%	37.2	17.5%	-8.4%
Cc1nc(NC2=NCN(CCc3ccccc3)CN2)nc2ccccc12	-2.7%	-1.2	-2.0%	19.8	0.5%	x
CCNc1ncc2nc(CCc3ccccc3)c(=O)n(CCC#N)c2n1	x	x	8.5%	x	x	x
Cc1ccc2occ(CC(=O)N(Cc3ccc(Cl)cc3)Cc3ccco3)c2c1	x	x	x	x	-14.7%	-5.0%
c1ccc(-c2ccccn2)nc1	1.0%	-3.4	u	-14.2	13.0%	-1.4%
CC(=O)Oc1cccc(/C=C2\C=C(c3ccc(C)cc3)OC2=O)c1	1.9%	17.2*	1.9%	54.9	x	-24.4%
CC(=O)c1ccc(Nc2ccc([N+](=O)[O-])c3nonc23)cc1	-4.7%	21.5*	-14.1%	x	-0.5%	-7.7%
CCOC(=O)C1(Cc2ccc(OC)cc2)CCN(C(=O)CN2CCOC2=O)CC1	-5.4%	14.3	-0.8%	16.7	4.9%	-3.4%
Cc1cccc(OCC(=O)N(C)CCc2ccccn2)c1	-0.6%	8.4	-21.9%	24.2	12.6%	-14.8%
Cc1cc(NC(=O)C2CC2)ncc1NC(=O)c1ccccn1	-27.2%	40.1*	-12.2%	70.7*	x	5.8%
O=C(/C=C/c1ccco1)OCc1nnc(-c2ccccc2)o1	14.4%	18.4	1.3%	14.6	14.1µM*	-2.8%
CC(=O)N1CCC2(CC1)CCN(c1ccc(-c3ccccc3)cc1)CC2	x	x	-16.0%	x	x	3.4%
O=C(O)c1cc(N/N=C/c2ccc3c(c2)OCO3)ccc1Cl	-2.2%	80.1*	4.2%	+	-16.2%	-6.8%
CCNC(=O)C1CCCN(Cc2ccc(OCc3ccccc3)cc2)CC1 (stereo unspecified)	x	x	x	x	x	-0.3%
